Test results published in PubChem BioAssay (Tox21).
A number with no mark means an inactive call. Activity calls are given as the source filed them. The call rests on the fitted dose curve.

molecular target: Muscarinic acetylcholine receptor M1 (Homo sapiens) (UniProt P11229); assay: Cholinergic receptor muscarinic 1 (CHRM1) small molecule agonists, cell-based qHTS assay (AID 1963589); settings: CHRM1-CHO cells, agonist mode, calcium flux fluorescence; series mostly up to 76.8 µM; activation: at the top concentration; further: nearly all actives have a fitted effect of over 35% in size
Sequence (P11229 whole entry, looked up): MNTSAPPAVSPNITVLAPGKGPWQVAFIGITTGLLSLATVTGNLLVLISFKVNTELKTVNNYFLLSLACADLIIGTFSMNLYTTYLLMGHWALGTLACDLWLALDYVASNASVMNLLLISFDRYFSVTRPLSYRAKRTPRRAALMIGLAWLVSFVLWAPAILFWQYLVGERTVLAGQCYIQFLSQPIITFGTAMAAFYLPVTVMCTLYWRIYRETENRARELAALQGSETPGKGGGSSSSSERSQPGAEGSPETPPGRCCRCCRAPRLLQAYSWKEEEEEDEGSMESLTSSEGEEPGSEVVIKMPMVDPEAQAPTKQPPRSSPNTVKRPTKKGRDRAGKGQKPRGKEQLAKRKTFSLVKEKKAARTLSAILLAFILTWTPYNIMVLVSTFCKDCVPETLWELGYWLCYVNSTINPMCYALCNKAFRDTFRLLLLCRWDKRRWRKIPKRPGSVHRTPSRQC
Text: National Center for Advancing Translational Sciences [NCATS]
Division of Preclinical Innovation [DPI]
U.S. Environmental Protection Agency [EPA]
National Institutes of Environmental Health Sciences [NIEHS]
National Toxicology Program [NTP]
U.S. Food and Drug Administration [FDA]
The CHRM1 is a muscarinic receptor. This receptor plays a crucial role in learning and memory processes and has long been identified as a promising therapeutic target for the improvement of cognitive decline in Alzheimer's disease (AD). The CHRM1-CHO cell line stably expressing human muscarinic acetylcholine receptor M1 (CHRM1) can be used for screening agonists and antagonists of interactions between CHRM1 and its ligands. The CHRM1-CHO Calcium Flux Assay is a homogeneous fluorescence-based assay for detecting the intracellular calcium level using FDSS kinetic plate reader system.
CHRM1-CHO cells were dispensed at 1000 cells/3uL/well in 1536-well black-clear bottom plates using a Multidrop Dispenser. After the assay plates were incubated at a 37 C/5% CO2 incubator for 18 h, 3 uL of Dye Loading Buffer was transferred to the assay plate by a Flying Reagent Dispenser. The assay plates were incubated at 37 C for 1h. For agonist mode, 23 nL of compounds dissolved in DMSO, positive controls or DMSO only was transferred to the assay plate by a pin tool. […] Each test compound was measured at 15 concentrations in three independent runs.
On the % scale 0 is the no-effect control and ±100 the full control effect.

Compound | activation | Potency
CC(C)C(=O)OCCc1ccccc1 | -0.783% | 
CC(C)(C)CC(C)(C)c1ccc(O)c(Cc2ccc(Cl)cc2Cl)c1 | 0.382% [at 35.3 µM] | 
O=Cc1ccccc1S(=O)(=O)O | -0.147% | 
COC(=O)C1=C(C)NC(C)=C(C(=O)OCC(C)=O)C1c1ccccc1[N+](=O)[O-] (stereo not given) | 0.888% [at 35.3 µM] | 
C=C[Si](OC(C)=O)(OC(C)=O)OC(C)=O | 5.56% | 
C=C/C=C/C=C/CCCCC | 0.27% [at 15.8 µM] | 
Oc1ccccc1-c1nnco1 | -0.132% [at 35.3 µM] | 
Cc1ccc(O)c(O)c1 | 4.86% | 
CCCNC(C)C(=O)Nc1c(C)csc1C(=O)OC (stereo not given) | 0.06% [at 35.3 µM] | 
COCCOC | -0.97% | 
Oc1cccc(Nc2ccccc2)c1 | 1.31% | 
NC(N)=NCCC[C@H](N)C(=O)O | -0.347% [at 6.97 µM] | 
COc1nc(C)nc(N)n1 | -0.467% | 
Cc1ccccc1N=C(N)N=C(N)N | -1.13% | 
Cc1cc(Nc2ccc(O)cc2)ccc1N | 0.22% | 
C=CCCC(=O)O | 0.822% | 
SCCOCCOCCS | -0.0846% | 
COc1cc2ncnc(Nc3cccc(Cl)c3)c2cc1OC | -1.11% [at 15.8 µM] | 
O=C(Nc1cccc([N+](=O)[O-])c1)c1cc2ccccc2cc1O | 3.71% | 
CC1C2CC(CC2C2CCCC(O)C2)C1(C)C (stereo not given) | 0.37% | 

Compound | activation | Potency
O=C(c1ccccc1)c1ccc(O)cc1O |  | inactive
O=CNc1ccccc1 | -0.516% | 
CNC(=S)NN | -0.0809% | 
CC(=O)/C=C/C=C1/C2CCC(C2)C1(C)C (stereo not given) | -0.913% [at 35.3 µM] | 
O=C(/C=C/c1ccccc1)OCCc1ccccc1 | 0.0801% | 
COC(=O)CCSCCC(=O)OC | -0.113% | 
CC(C)(O)c1ccc(C(C)(C)O)cc1 | -0.175% | 
O=C(c1ccccc1)c1ccccc1 |  | inactive
Cc1cc(Cl)c(C)cc1Cl | 1.56% | 
C=CCOC(=O)CCC1CCCCC1 | -0.0237% | 
O=S(=O)(c1ccc(OCc2ccccc2)cc1)c1ccccc1O | 0.357% | 
NS(=O)(=O)c1ccc(C(=O)O)cc1 | 0.409% [at 35.3 µM] | 
C=C(C)C1CC=C(C)C(=O)C1 (stereo not given) | -0.23% | 
CCC(C)(CN(C)C)OC(=O)c1ccccc1 (stereo not given) | -0.334% [at 35.3 µM] | 
O=C1CCCN1C1CCCCC1 | 3.4% | 
CCCOC(OCCC)OCCC | -0.0948% | 
CCCCCCCCCCCCCC[P+](CCCC)(CCCC)CCCC (tested in a mixture with another compound) | -0.0935% | 
COCCCOCCCOC | 0.213% | 
CN(C)c1ccc(N=NS(=O)(=O)O)cc1 | -0.839% | 
c1ccccc1 | 0.0618% | 
